Compound activity from PubChem.
This is one part of a sample in which hits are shown more often than they occur.
GIRK2 activator: GIRK2 channel activators by thallium flux; P48051; HEK293 GIRK2/NPY4 cells, thallium flux fluorescence; activation (% efficacy), % for hits at 75 µM; 34,000 tested, under 10 active;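 active = primary screen hit, no activity in plain HEK293 cells, and in GIRK2-only cells above 5% efficacy rising with concentration; inactive = the rest, including fluorescent compounds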;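 also: efficacy is normalized control-subtracted fluorescence 15 s after thallium addition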
Target sequence (P48051 whole entry, looked up): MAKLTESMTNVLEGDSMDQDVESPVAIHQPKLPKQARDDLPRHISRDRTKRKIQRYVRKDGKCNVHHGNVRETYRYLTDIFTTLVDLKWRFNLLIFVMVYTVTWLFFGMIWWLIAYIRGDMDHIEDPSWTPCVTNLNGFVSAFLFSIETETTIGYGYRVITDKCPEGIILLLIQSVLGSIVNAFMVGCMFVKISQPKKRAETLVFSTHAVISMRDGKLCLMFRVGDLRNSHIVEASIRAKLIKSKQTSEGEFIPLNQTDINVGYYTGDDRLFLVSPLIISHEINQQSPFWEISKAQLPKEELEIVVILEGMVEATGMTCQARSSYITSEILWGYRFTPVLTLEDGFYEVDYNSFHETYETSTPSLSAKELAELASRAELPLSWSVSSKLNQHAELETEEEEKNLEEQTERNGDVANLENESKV
AMPAR-TARP mod: GluA2-stargazin AMPA receptor complex modulation; O88602+P19491; HEK293 GluA2+stargazin, membrane potential dye (FDSS), glutamate EC50; hits were called plate by plate, in both directions; 40,000 tested, 3.5% active; AID 1259245; calls only at 30 µM;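 active = any of four per-well response measures lying three or more SD from its plate-wide compound average, in either direction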
Active calls of the source: *; i = inactive; x = not tested or not shown; + = active, no number.

SMILES	GIRK2 activator	AMPAR-TARP mod
CCOC(=O)c1ccc2nc(NC(=O)c3ccn(C)n3)sc2c1	i	+
Cn1nc2c(c1NC(=O)CSc1ccc(F)cc1)CCC2	i	i
CC(C)S(=O)(=O)c1ccc(CC(=O)Nc2cc(-c3cccs3)nn2CCO)cc1	i	i
Cn1c(=O)c2c(nc(N3CCOCC3)n2CCSc2nc3ccccc3s2)n(C)c1=O	x	i
O=C(NCc1n[nH]c(=O)c2ccccc12)c1ccc(Br)o1	i	i
COc1cc(/C=C/c2ccc3cccc(O)c3n2)ccc1O	x	+
NCCN1CCOC(c2ccccc2)C1 (stereo not drawn)	x	i
CN(C)CCN(C(=O)CCCS(=O)(=O)c1ccc(F)cc1)c1nc2ccccc2s1	x	i
O=C(NCc1ccc(F)cc1)N1CCN(CC(F)(F)F)CC1	i	i
O=C(N(CCc1ccccc1)Cc1ccccn1)C12CC3CC(CC(C3)C1)C2	i	+
COc1ccc(-c2c3c(nc4sc(C(=O)N5CCOCC5)c(N)c24)CC(C)(C)CC3=O)cc1	i	i
O=C(NCC(O)(c1ccco1)C1CC1)NC1CCCCC1 (stereo not drawn)	i	+
COCC(=O)Nc1cc(-c2ccco2)nn1-c1nc(C)cc(=O)[nH]1	i	i
Cc1nc(NCCCn2ccnc2)nc(N2CCCC2)c1[N+](=O)[O-]	i	i
CCCS(=O)(=O)N1CCc2ccc(NC(=O)c3cc(C)oc3C)cc2C1	i	i
COCCNc1oc2c(c1-c1cccc(Cl)c1)c(=O)n(C)c(=O)n2C	i	i
O=C(COc1ccc(C(=O)c2ccccc2)cc1)NCCn1nc(-c2ccc(Cl)cc2)ccc1=O	i	+
Cc1cccc(CS(=O)(=O)N2CCN(C(=O)c3cnn4ccccc34)CC2)c1	i	i
COc1ccc(S(=O)(=O)NCC(O)c2ccc(C(F)(F)F)cc2)cc1Cl (stereo not drawn)	x	+
COC(=O)Nc1ccc(S(=O)(=O)N2CCCC(C(=O)Nc3cccc(C(F)(F)F)c3)C2)cc1 (stereo not drawn)	x	i
Cc1ccc(-c2ccc(N3CCN(C(=O)Cc4cccs4)CC3)nn2)cc1	i	i
COC(=O)C1=C(C)NC(=O)NC1c1ccccc1OCc1ccccc1 (stereo not drawn)	x	i
CCOC(=O)c1ccc(N2C(=S)N(c3ccccc3)C3CS(=O)(=O)CC32)cc1 (stereo not drawn)	i	i
Cc1ccc(N2C(=O)CCS2(=O)=O)cc1S(=O)(=O)NCCc1c[nH]c2ccccc12	i	i
CCc1ccccc1NC(=O)CN(c1ccc(C)cc1)S(=O)(=O)c1ccsc1C(=O)OC	i	+
SMILES	GIRK2 activator	AMPAR-TARP mod
COc1ccc(CC(=O)NCC(c2cccc3ccccc23)N2CCOCC2)cc1 (stereo not drawn)	i	i
COc1cc(/C=C2\Oc3cc(O)ccc3C2=O)cc(OC)c1OC	x	+
COc1ccc(CCS(=O)(=O)NCC2CCN(C)CC2)cc1	i	i
Cn1cccc1C(CNC(=O)C1CCN(S(C)(=O)=O)CC1)N1CCCC1 (stereo not drawn)	i	+
COc1ccc2c(=O)c(Oc3ccc(C(=O)N4CCN(C)CC4)cc3)coc2c1	i	i
CCc1ccc(Oc2cc(N3CCC(C(=O)NCc4cccc(Cl)c4)CC3)ncn2)cc1	i	i
CCCC(=O)NCc1cc(-c2nn(C)c(=O)c3ccccc23)ccc1OC	x	i
Cc1nc(C)c(C(=O)NCCn2ncc3c(N4CCN(Cc5ccccc5)CC4)ncnc32)s1	x	i
O=C(Cc1ccc(NC(=O)C23CC4CC(CC(C4)C2)C3)cc1)NC1CC1	i	i
O=C(Cn1cnc2nc(N3CCOCC3)ncc2c1=O)NCc1cccc(C(F)(F)F)c1	i	i
Cc1ccc(-c2ccc(SCC(=O)NC3CCCCC3)nn2)c(C)c1	i	+
COc1cc([N+](=O)[O-])ccc1NC(=O)c1ccc(=O)n(Cc2ccccc2)c1	i	+
O=C(Cc1cc(-c2cc3ccccc3o2)on1)Nc1cccc(C(F)(F)F)c1	i	i
O=C(NCC(c1ccsc1)N1CCc2ccccc2C1)C1CC1 (stereo not drawn)	i	+
O=C1/C(=C/c2cccs2)Oc2cc(O)ccc21	x	+
O=C(CCn1nnc2ccccc2c1=O)NCc1nc2ccccc2[nH]1	x	i
Cc1ccc(S(=O)(=O)NCCn2nc(C)c(Cl)c2C)c(C)c1	i	+
COc1ccc(C)cc1NC(=O)c1cc2c(=O)n3cc(C)ccc3nc2n1Cc1ccccc1	i	+
Cc1nnc2ccc(N3CCN(S(=O)(=O)c4ccc(Cl)c(Cl)c4)CC3)nn12	i	i
O=S(=O)(c1cc(F)ccc1F)N1CCC(Cn2ccnc2-c2ccccc2)CC1	i	+
COc1cccc(C(CNC(=O)c2cccc([N+](=O)[O-])c2C)N2CCOCC2)c1 (stereo not drawn)	i	+
Cc1sc(NC(=O)C2CCN(S(C)(=O)=O)CC2)c(C#N)c1C	i	x
Cc1noc(C2CN(C(=O)c3ccco3)C2)n1	x	i
CC(=O)N1CCc2ccc(NC(=O)c3ccno3)cc21	i	+
COc1ccc(C(=O)Nc2nnc(-c3ccc(SC)cc3)o2)cc1OC	i	i
SMILES	GIRK2 activator	AMPAR-TARP mod
CN1C(=O)Cc2cc(NC(=O)Nc3cccc(Cl)c3)ccc21	i	+
CCCCC(=O)NCCN1CCn2cc(OC)c(=O)cc2C1=O	i	i
O=C(NCCc1c[nH]c2ccccc12)C1(c2ccc(F)cc2)CC1	i	x
Cc1cc(NC(=O)c2ccc(OC(C)C)cc2)n(-c2ccccc2)n1	i	i
COc1ccc(OCC(=O)Nc2cc(C3CC3)nn2-c2nc(C(C)C)cc(=O)[nH]2)cc1	i	i
CCc1cc(CC)n(-c2nc3c(c(=O)n(Cc4ccccc4)c(=O)n3C)n2CCOC)n1	x	+
O=C(Cn1c(=O)c(CNc2ccccc2)cc2cc3c(cc21)OCCO3)Nc1ccc2c(c1)OCCO2	i	i
COc1cc(N2CCN(S(=O)(=O)c3c(C)noc3C)CC2)nc(OC)n1	i	i
Cc1ccc(S(=O)(=O)/C(C#N)=C/N2CCN(Cc3ccc4c(c3)OCO4)CC2)cc1C	i	i
Cc1cc(NC(=O)C(=O)NCC(c2cccs2)N2CCOCC2)c2ccccc2n1 (stereo not drawn)	x	+
CCCCNC(=O)Cc1csc(SCC(=O)c2cccs2)n1	i	x
O=C(NCc1ccccc1Cl)c1coc(NC(=O)c2ccco2)n1	i	i
COc1ccc2nc(-c3ccc(C)c(NS(=O)(=O)c4ccc(C)c(C)c4)c3)cn2n1	i	x
O=C(CS(=O)(=O)c1ccc(Br)s1)NCc1ccco1	i	i
CCC(=O)Nc1ccc2c(c1)CC(=O)N2C	x	i
COc1ccc(S(=O)(=O)CCC(=O)Nc2nc3cc(OC)c(OC)cc3s2)cc1	i	i
COc1ccc(CNC(=O)Cn2cc(-c3ccc(Cl)cc3)c(N(C)C)n2)cc1	i	x
COC(=O)C1=C(CS(=O)(=O)c2cc(Cl)ccc2OC)NC(=O)NC1c1ccccc1 (stereo not drawn)	i	+
CCOc1ccc(C(=O)NCC2CCN(Cc3ccco3)CC2)cc1	i	x
O=C(Nc1ccc(CC(=O)N2CCC(O)CC2)cc1)c1cc(-c2ccco2)on1	i	x
